Several values for one entry are separate records, joined by “and”; a condition that tells them apart may be missing. Equal entries are not always repeated. A number with no mark means an inactive call. Results filed as inconclusive are left out. Activity calls are given as the source filed them. Unless noted, calls come from the whole dose curve; as a rule, active = well fitted curve in the direction sought with a large enough effect in the repeat runs; inconclusive = weak or mixed curves; inactive = no such curve, though single readings can be large; an effect the other way counts as inactive or inconclusive.

Test [1] is described as follows: qHTS assay to identify small molecule antagonists of the constitutive androstane receptor (CAR) signaling pathway - cell viability counter screen (AID 1224837). Note: nearly all actives have a fitted effect of over 45% in size. Note: potency is the fitted concentration of half-maximal effect. An outline of the steps: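 HepG2 cells stably carrying hCAR and CYP2B6-2.2kb reporter, stimulated with 50 nM CITCO and compounds at 15 concentrations for 23 h at 37 C. Viability measured by CellTiter-Fluor fluorescence.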
For orientation: qHTS replaces the single test concentration by a dilution series.

Test [2] addresses Nuclear receptor subfamily 1 group I member 3 (Homo sapiens) (UniProt Q14994). In words: qHTS assay to identify small molecule antagonists of the constitutive androstane receptor (CAR) signaling pathway (AID 1224838). Note: nearly all actives have a fitted effect of over 40% in size. Put shortly: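 HepG2 cells stably carrying hCAR and a CYP2B6-2.2kb luciferase reporter, seeded 4 hrs before compound (15 concentrations). Stimulated with 50 nM CITCO for 24 hr at 37 C. ONE-Glo luminescence read after 30 min at room temperature.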

The target is the same in test [3]. Put plainly: qHTS assay to identify small molecule agonists of the constitutive androstane receptor (CAR) signaling pathway (AID 1224839). Note: nearly all actives have a fitted effect of over 15% in size. Put shortly: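 Cells were plated and incubated 4 hrs, then dosed with compounds at 15 concentrations. PK11195 was added to 0.75 uM final. After 24 hrs at 37 C, luciferase luminescence was measured.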
Test [4] is described as follows: qHTS assay to identify small molecule antagonists of the estrogen related receptor signaling pathway with the pleiotropic PPARgamma coactivator (PGC) from Tox21 10K library - cell viability counter screen (AID 1224840; active = well fitted cell-killing curve with a large enough effect in the repeat runs, not every such curve was filed as active; note: nearly all actives have a fitted effect of over 40% in size). An outline of the steps: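 PGC/ERR cells (2,000/well) plated 6 h, then compound-treated for 17.5 h at 37 C. Viability measured by CellTiter-Fluor fluorescence after 30 min at 37 C, multiplexed with the pathway assay.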

Test [5] in a line: qHTS assay to identify small molecule antagonists of the estrogen related receptor signaling pathway with the pleiotropic PPARgamma coactivator (PGC) from Tox21 10K library (AID 1224841; call rule not given here; note: actives are mostly falling curves and most rising ones were filed inactive; nearly all actives have a fitted effect of over 50% in size). An outline of the steps: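 PGC/ERR cell line, 2,000 cells/well, pre-incubated 6 hours at 37 C, then exposed to compounds for 18 hours at 37 C; luciferase read with One-Glo luminescence after 30 min at room temperature.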

A short description of test [6]: qHTS assay to identify small molecule agonists of the estrogen related receptor signaling pathway with the pleiotropic PPARgamma coactivator (PGC) from Tox21 10K library (AID 1224842). Note: nearly all actives have a fitted effect of over 15% in size. An outline of the steps: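 Luminescence from One-Glo (30 min, room temperature) measured after PGC/ERR cells had 18 h at 37 C with pinned compound (23 nL in DMSO). Cells had been seeded at 2,000 per well and pre-incubated 6 h.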

Test [7] concerns the target Thyrotropin receptor (Homo sapiens) (UniProt P16473). Put plainly: qHTS assay to identify small molecule agonists of the thyroid stimulating hormone receptor (TSHR) signaling pathway (AID 1224843; calls by dose curve; note: nearly all actives have a fitted effect of over 45% in size). Put shortly: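 Screening of the Tox21 10K collection used HEK293 cells engineered with TSHR at 800 cells per well. After a 30-min room-temperature compound exposure, HTRF cAMP reagents were added and fluorescence recorded 1 h later.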

Test [8] can be described thus: qHTS assay to identify small molecule agonists of the hypoxia (HIF-1) signaling pathway - cell viability counter screen (AID 1224844; calls by dose curve; note: nearly all actives have a fitted effect of over 50% in size; note: potency is the fitted concentration of half-maximal effect). Put shortly: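 HRE-bla ME-180 cells, 2,000/well in 0.5% dialyzed FBS medium, treated 17 h at 37C with compounds. Viability read in the same wells as the bla reporter, by CellTiter-Glo luminescence after 30 min at room temperature.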

A short description of test [9]: qHTS assay to identify small molecule agonists of H2AX (AID 1224845; active = well fitted activation curve with a large enough effect in the signal ratio in the repeat runs, not every such curve was filed as active; the % refers to the signal ratio). An outline of the steps: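 Phospho-H2AX Ser139 measured by HTRF (ex 320 nm; em 665 and 620 nm) after 24 hr antibody incubation. Compounds, 15 concentrations, 0.76% DMSO, were applied to CHO-K1 cells for 3hr at 37C before lysis.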
Test [10] is described as follows: qHTS assay to identify small molecule agonists of the hypoxia (HIF-1) signaling pathway (AID 1224846; active = well fitted activation curve with a large enough effect in the signal ratio in the repeat runs, not every such curve was filed as active; the % refers to the signal ratio). Put shortly: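 HRE-bla ME-180 beta-lactamase reporter cells in medium with 0.5% dialyzed FBS, pre-incubated 5 h then exposed to compounds 17 h at 37C, 5% CO2; reporter induction read with CCF4-AM FRET substrate.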
A short description of test [11]: qHTS assay to identify small molecule agonists of H2AX - cell viability counter screen (AID 1224847; calls by dose curve; note: nearly all actives have a fitted effect of over 30% in size; note: potency is the fitted concentration of half-maximal effect). An outline of the steps:
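Cytotoxicity counter screen in wild-type CHO-K1 cells: a 3 hr compound treatment at 37C across 15 concentrations, followed by CellTiter-Glo luminescence to gauge viable cells.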

A short description of test [12]: qHTS assay to identify small molecule antagonists of the estrogen related receptor (ERR) signaling pathway from Tox21 library (AID 1224848). Note: nearly all actives have a fitted effect of over 50% in size. Put shortly: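 Antagonist-mode screen of the Tox21 10K library in an NTP-provided ERR reporter cell line; 18 h compound exposure at 37 C, luminescence measured with ONE-Glo.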
A short description of test [13]: qHTS assay to identify small molecule agonists of the estrogen related receptor (ERR) signaling pathway from Tox21 library (AID 1224849; calls by dose curve; note: nearly all actives have a fitted effect of over 15% in size). As to conditions: ERR reporter cell line, ONE-Glo luciferase, 18 h. Put shortly:
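ERR reporter cells (NTP line) pre-incubated 6 hours at 37 C, then exposed to compounds for 18 hours at 37 C. ONE-Glo luciferase luminescence was read after 30 minutes at room temperature.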

Test [14] is described as follows: qHTS RealTime-Glo MT Cell Viability Assay in HepG2 cells - 24 hour (AID 1224867). Note: nearly all actives have a fitted effect of over 50% in size. An outline of the steps: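 HepG2 suspension premixed with RealTime-Glo reagents is plated at 600 cells per well and left 5 h at 37 C/5% CO2. Compounds in DMSO then go in, and bioluminescence reflecting viable cell number is recorded over 40 h.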
Test [15] can be described thus: qHTS RealTime-Glo MT Cell Viability Assay in HEK293 cells - 32 hour (AID 1224868). Note: nearly all actives have a fitted effect of over 50% in size. Note: potency is the fitted concentration of half-maximal effect. Put shortly: (§1)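 Reads taken at 0, 8, 16, 24, 32 and 40 h from the same wells. HEK293 cells (600/well) carried RealTime-Glo reagents from seeding, with compound added after a 5 h settle at 37 C.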
Test [16] in a line: qHTS RealTime-Glo MT Cell Viability Assay in HepG2 cells - 40 hour (AID 1224870). Note: nearly all actives have a fitted effect of over 50% in size. Put shortly:
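Real-time viability: cells seeded at 600 per well together with NanoLuc and cell-permeant prosubstrate, compounds added after 5 h incubation. Luminescence tracked at 0, 8, 16, 24, 32 and 40 h of exposure.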

Test [17] in a line: A CellTox Green Cytotoxicity Assay to monitor cytotoxicity in HEK293 cells - 40 hour (AID 1224871). Note: nearly all actives have a fitted effect of over 45% in size. Put shortly:
(§2)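 HEK293 cells, 600/well, were preincubated 5 hours and then exposed to compounds at 37 C for up to 40 hours. A cell-impermeant cyanine dye staining dead-cell DNA was read by fluorescence at 0, 8, 16, 24, 32 and 40 h time points.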

Test [18] can be described thus: qHTS RealTime-Glo MT Cell Viability Assay in HEK293 cells - 16 hour (AID 1224872). Put shortly:
as §1

A short description of test [19]: A CellTox Green Cytotoxicity Assay to monitor cytotoxicity in HEK293 cells - 0 hour (AID 1224869). Note: nearly all actives have a fitted effect of over 50% in size. Put shortly: as §2
A short description of test [20]: qHTS assay to identify small molecule agonists of the constitutive androstane receptor (CAR) signaling pathway - cell viability counter screen (AID 1224836). Note: nearly all actives have a fitted effect of over 45% in size. Note: potency is the fitted concentration of half-maximal effect. An outline of the steps:
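Cells were seeded and incubated 4 hrs. Compounds were added across 15 concentrations together with PK11195 at 0.75 uM final. Plates were incubated 23 hrs at 37 C. CellTiter-Fluor was added and fluorescence measured.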
% is set by controls: 0 for no effect and ±100 for the full control effect.

Thyrotropin receptor (Homo sapiens), sequence (P16473 whole entry, looked up): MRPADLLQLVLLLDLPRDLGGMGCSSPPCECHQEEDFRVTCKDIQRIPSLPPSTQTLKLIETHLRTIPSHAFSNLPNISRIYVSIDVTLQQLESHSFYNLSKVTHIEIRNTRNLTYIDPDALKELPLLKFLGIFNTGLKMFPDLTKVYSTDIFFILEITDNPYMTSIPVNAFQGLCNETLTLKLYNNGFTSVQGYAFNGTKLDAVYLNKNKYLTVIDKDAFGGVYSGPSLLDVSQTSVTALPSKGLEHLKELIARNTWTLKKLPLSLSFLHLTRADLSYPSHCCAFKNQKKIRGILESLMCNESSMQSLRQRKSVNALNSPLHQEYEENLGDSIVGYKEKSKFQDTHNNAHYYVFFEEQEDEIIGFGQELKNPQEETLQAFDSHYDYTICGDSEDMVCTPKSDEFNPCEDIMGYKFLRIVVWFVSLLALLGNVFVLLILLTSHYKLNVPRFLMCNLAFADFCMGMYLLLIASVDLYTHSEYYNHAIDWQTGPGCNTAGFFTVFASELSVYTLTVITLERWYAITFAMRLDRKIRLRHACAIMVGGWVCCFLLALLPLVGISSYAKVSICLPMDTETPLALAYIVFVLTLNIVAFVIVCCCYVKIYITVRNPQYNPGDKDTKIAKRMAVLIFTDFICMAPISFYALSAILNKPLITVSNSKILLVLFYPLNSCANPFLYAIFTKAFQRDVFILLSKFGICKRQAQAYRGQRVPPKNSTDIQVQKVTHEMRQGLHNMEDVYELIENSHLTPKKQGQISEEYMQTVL
Nuclear receptor subfamily 1 group I member 3 (Homo sapiens), sequence (Q14994 whole entry, looked up): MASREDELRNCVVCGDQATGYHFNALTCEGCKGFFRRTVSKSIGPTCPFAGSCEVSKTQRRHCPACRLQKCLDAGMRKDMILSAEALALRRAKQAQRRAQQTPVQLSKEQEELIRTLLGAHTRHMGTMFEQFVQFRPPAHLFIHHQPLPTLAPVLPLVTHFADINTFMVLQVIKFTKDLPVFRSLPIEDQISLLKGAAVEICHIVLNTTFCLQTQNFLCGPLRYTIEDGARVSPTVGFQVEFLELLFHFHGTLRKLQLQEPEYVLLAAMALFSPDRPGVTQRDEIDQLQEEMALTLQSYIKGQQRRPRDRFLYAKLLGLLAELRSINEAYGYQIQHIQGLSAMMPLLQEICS

With `O=S(=O)(O)c1ccc2nc(-c3ccccc3)[nH]c2c1`, the Potency entry in test [1], in test [2], in test [3], in test [4], in test [5] and in test [6] was “inactive” in each case. Moreover, the Potency entry in [7], in test [9], in test [10], in test [12], in test [14] and in test [15] was “inactive” throughout. Also, the Potency entry in test [16], in test [17] and in [18] was “inactive” in each case. For the same compound, the Potency in test [8] is 18.6 µM (active) and 10.7 µM (active); in test [11], 30.3 µM (active) and 22 µM (active). For the same compound, the activity change, positive = activation in [13] (at 42.5 µM (top of the series)) is 2.03%; in test [13] (at 92.4 µM (top of the series)), -3.59%.
`C=CS(=O)(=O)O`: the Potency result in [1], in test [2], in test [3], in [4], in [5] and in [6] was “inactive” throughout. For the same compound, the Potency result in test [7], in [8], in [9], in [10], in test [11] and in test [14] was “inactive” throughout. Also, the Potency result in test [15] and in [17] was “inactive” in each case. The activity change, positive = activation in test [13] (at 92.4 µM (top of the series)) is -0.911%.
As to `C#CC(C)(CC)OC(=O)c1ccccc1C(=O)O` (centres undefined), the Potency entry in [1], in test [2], in test [3], in [4], in test [5] and in test [6] was “inactive” in each case. Moreover, the Potency result in [7], in test [8], in test [9], in test [10], in test [11] and in [12] was “inactive” each time. Also, the Potency result in test [14], in [15], in test [19], in [16], in [17] and in test [18] was “inactive” each time. For the same compound, in test [13] (at 42.5 µM (top of the series)), the activity change, positive = activation is 0.513%.
On to `CC1=C(C=O)C(C)(C)CC=C1`, for which the Potency result in test [1], in test [2], in test [3], in [4], in [5] and in [6] was “inactive” each time. Moreover, the Potency entry in [7], in test [8], in test [9], in test [10], in test [11] and in test [14] was “inactive” throughout. Besides, the Potency result in [15], in [19], in [17] and in [18] was “inactive” throughout. In addition, the activity change, positive = activation in test [13] (at 92.4 µM (top of the series)) was 0.302%.
Turning to `O`, the Potency result in test [20], in test [1], in test [4], in [7], in [8] and in [9] was “inactive” throughout. The Potency entry in test [10], in test [11], in test [14], in [15], in test [16] and in test [17] was “inactive” in each case.
On to `CC[C@]1(O)C[C@@H]2CN(CCc3c([nH]c4ccccc34)[C@@](C(=O)OC)(c3cc4c(cc3OC)N(C)[C@H]3[C@@](O)(C(=O)OC)[C@H](OC(C)=O)[C@]5(CC)C=CCN6CC[C@]43[C@@H]65)C2)C1`, for which the Potency in [20] was 1.19 µM (active) and 2.98 µM (active); in [1], 2.66 µM (active) and 4.22 µM (active); in test [15], 16.9 nM (active) and 4.8 nM (active). Further, the Potency entry in test [4], in [6], in test [7], in test [8], in test [9] and in [10] was “inactive” throughout. For the same compound, the Potency entry in [11] and in [17] was “inactive” throughout. Moreover, in [13] (at 42.5 µM (top of the series)), the activity change, positive = activation was -22% and -33.9%.

Source of the values: PubChem BioAssay (Tox21).
